According to PubChem BioAssay AID1259370 (Center for Chemical Genomics, University of Michigan, 2018):
About 680 (0.72%) of roughly 94,000 compounds were called active. The sample as a whole holds a higher share of actives than the screen did. Values without a mark were called inactive. No stated cut-off is given here; in the data, active means z-score above about 3.2; inactive means the rest.

Each compound was assayed against M-phase inducer phosphatase 2 (Homo sapiens) + Cyclin-dependent kinase 2 (Homo sapiens) + Cyclin-A2 (Homo sapiens) (UniProt P30305+P24941+P20248) (assay: primary biochemical HTRF screen for inhibition of M-phase inducer phosphatase 2 binding to cyclin-dependent kinase 2/cyclin A (AID 1259370)). Conditions: HTRF CDC25B-CDK2/CyclinA binding, anti-His/anti-Flag; hits give high values.

SMILES	z-score
COc1ccc2cc3c(N)nn(C(=O)Cn4c(=O)oc5ccccc54)c3nc2c1	-0.84
Cc1ccc(S(=O)(=O)c2nc(S(=O)(=O)c3ccccc3)sc2NCc2ccccn2)cc1	0.49
Cc1cc(C(=O)O)c2cc(Br)ccc2n1	-1.02
Cc1[nH]c2ccccc2c1C1(O)C(=O)N(Cc2cccs2)c2ccc(Br)cc21 (stereo not given)	1.66
C=CCN(c1ccccc1)S(=O)(=O)c1cc(Br)cc2c1N(C(C)=O)C(C)C2 (stereo not given)	0.27
CCN1CCN(c2c(C(=O)c3ccccc3)cnc3cc4c(cc23)OCCO4)CC1	2.74
O=C(CN1CCN(c2ccccn2)CC1)c1ccc2c(c1)CCN2	-2.4
Cn1c(=O)c2c(ncn2CC(=O)NCC2CCCO2)n(C)c1=O (stereo not given)	-1.02
N#Cc1c(-c2ccco2)cc(-c2ccc(Br)cc2)nc1N	-0.1
Cc1ccc(NS(=O)(=O)C2CCS(=O)(=O)C2)cc1Cl (stereo not given)	-1.16
Fc1ccc(C(Nc2ccccc2)c2nnc(-c3ccccc3)o2)cc1 (stereo not given)	0.64
N=C1C(c2nc3ccccc3[nH]2)=C(O)CN1c1ccc(Oc2ccccc2)cc1	1.4
O=S(=O)(NCc1ccccc1)c1ccc(-c2ccc(S(=O)(=O)NCc3ccccc3)cc2)cc1	-0.47
CCOC(=O)C1=C(C)NC2=C(C(=O)CC(c3cccs3)C2)C1c1cc(Br)ccc1F (stereo not given)	-0.66
O=C1c2cccnc2C(=O)N1c1ccc(-c2nc3ccccc3o2)cc1	1.03
Cc1ccc(C)c(C(=O)CSc2n[nH]c(-c3ccco3)n2)c1	8.74 (active)
CCCc1nc(C)cc(N2CCOCC2)n1	-1.62
Cc1cc2c(c(=O)n1CC1CCCO1)C(c1cccc(Br)c1)C(C#N)=C(N)O2 (stereo not given)	-0.22
CCn1c(COC)nc2ccccc21	-0.64
Cc1cc(C)n(CCc2nc3c4ccccc4nc(SCC(=O)NCc4ccco4)n3n2)n1	-1.06
COc1cc(C2CC(=O)Nc3c2cc(Br)c2ccccc32)ccc1O (stereo not given)	-0.73
CCN(CC)c1nc2c(s1)C(=O)NCC(C)(C)C2	-0.63
COc1ccc(C2CC(=O)c3cc(-c4nc(-c5ccc(F)cc5)cs4)c(=O)[nH]c3C2)cc1 (stereo not given)	-1.13
CCOc1cc(-n2cnnn2)c(OCC)cc1N	14.4 (active)

SMILES	z-score
Cc1nc(N)[nH]c(=O)c1Br	0.46
CCC12CN3CC(CC)(CN(C1)C3c1cccc(N)c1)C2=O (stereo not given)	-0.44
COc1ccc(OC)c(C2CC(=O)N3CN(c4ccccc4OC)CSC3=C2C#N)c1 (stereo not given)	3.41 (active)
CCOCCOC(=O)C1=C(C)NC2=C(C(=O)CCC2)C1c1ccc(OC(C)=O)cc1 (stereo not given)	-0.12
COc1ccc(N2C(=O)CSC2c2cc(Br)ccc2OC)cc1 (stereo not given)	-0.41
Cc1nc2sc(C(c3cccc(Cl)c3)N3CCN(c4ccccc4)CC3)c(O)n2n1 (stereo not given)	-0.28
CCOC(=O)C1=C(C)NC2=C(C(=O)c3ccccc32)C1c1cccc(F)c1 (stereo not given)	-1.68
Cc1ccc2oc(-c3ccc(C)c(N)c3)nc2c1	-1.15
O=C(O)C1CCCN(c2cnccn2)C1 (stereo not given)	0.23
O=C(CSc1ccc(-c2cccs2)nn1)N1CCCc2ccccc21	-0.97
Cn1c(=O)n(CCc2ccccc2)c(=O)c2c3c(sc21)COC(C)(C)C3	-1.21
CCN(CC)S(=O)(=O)c1nnc(NC(=O)C(C)C)s1	-1.69
CC1CCN(c2cc(NCC(=O)O)c3c4c(onc24)-c2ccccc2C3=O)CC1	13.8 (active)
O=C(Nc1ccc(O)c(-c2nc3ccccc3s2)c1)C(c1ccccc1)c1ccccc1	-2.45
COc1ccc(-c2ccc(Cc3nc(-c4ccc(OC)cc4)no3)cc2)cc1	-3.73
Cc1ccc(CC2CC(=O)N(c3nc(C)cc(C)n3)C2=O)cc1 (stereo not given)	-0.93
Cc1ccccc1-c1noc(-c2ccc(F)cc2)n1	-0.49
COc1cccc(-c2cn3nc(C)sc3n2)c1	-1.51
COc1ccc(OCC(O)CN2CCC(C)CC2)cc1 (stereo not given)	1.91
CCOC(=O)c1c(N)sc2c1CCN(C(C)=O)C2	-2.08
Cc1nn(C(C)C(=O)NCc2ccco2)c(=O)c2cc3occc3n12 (stereo not given)	-0.04
Cc1ccc(Cn2c(=O)c(C#N)cc3c(=O)n4ccccc4nc32)cc1	-2.86
N#Cc1c(N)nc2c(c1-c1ccco1)CCCC2	19.4 (active)
CCOC(=O)N1CCN(c2c(NCCN3CCN(c4cccc(Cl)c4)CC3)c(=O)c2=O)CC1	-2.84

SMILES	z-score
O=c1c2cccnc2n(Cc2ccc(F)cc2)c(=O)n1Cc1ccco1	0.9
CCSc1nc2c(c(=O)[nH]1)C(c1ccc(OC)c(Br)c1)CC(=O)N2 (stereo not given)	-0.2
CCOC(=O)c1cn(-c2cccc(F)c2)nn1	-1.61
COc1ccc(COC(=O)C2=C(C)NC3=C(C(=O)CCC3)C2c2ccc(Br)cc2)cc1 (stereo not given)	-0.5
CC(C)CC(=O)Nc1ccc2nsnc2c1	-1.58
CCCCCCn1c(C2CCCO2)nc2ccccc21 (stereo not given)	-2.17
C#CCSc1nc2c(c(=O)[nH]1)C(c1ccc(O)c(O)c1)CC(=O)N2 (stereo not given)	19 (active)
CCCCc1c(O)nc(SCC(=O)NCc2ccco2)[nH]c1=O	4.39 (active)
ONC(=Nc1ccc2c(c1)OCO2)C(=Nc1ccc2c(c1)OCO2)NO	20.3 (active)
O=C(NC1CCc2ccccc21)c1cc2c(s1)CCC2 (stereo not given)	-1.04
CCOc1cccc2c1N[C@@H](c1ccc(C(=O)O)cc1)[C@H]1CC=C[C@@H]21	11.8 (active)
C=CCN(Cc1nc(-c2ccc(C)cc2)no1)S(=O)(=O)c1ccc(Br)cc1	-1.17
N#CC1=C2SCN(c3ccc(F)cc3)CN2C(=O)CC1c1ccc(Br)cc1 (stereo not given)	2.31
COc1ccccc1-c1nc(SCC(=O)c2ccc(Br)cc2)n[nH]1	-0.98
O=C1CCCN1CCCn1c(=O)[nH]c2ccccc2c1=O	-0.94
Cc1cccn2c(=O)c3cc(C(=O)NCc4cccs4)n(C)c3nc12	-2.17
CCSc1nc(-c2ccc(Cl)cc2)c(C#N)c(=O)[nH]1	-0.88
CN1C(=O)c2ccccc2C(C(=O)Nc2ccc3c(c2)OCO3)C1c1cn(C)c2ccccc12 (stereo not given)	-2.4
COc1cc(C2CC(=O)N3CN(c4ccc(Br)cc4)CSC3=C2C#N)ccc1O (stereo not given)	0.91
O=C(NCCN1CCOCC1)c1nnc(CS(=O)(=O)c2ccccc2)o1	-1.86
COc1ccc(C(=O)Oc2ccc3c(C)cc(=O)oc3c2C(C)=O)cc1OC	4.76
CCCCn1c(CCNC(=O)C(C)(C)C)nc2ccccc21	0.64
CC1=C(C(=O)OCC2CCCO2)C(c2cccc(Cl)c2)C2=C(CC(c3cccs3)CC2=O)N1 (stereo not given)	-0.95
CC(C)CNc1cc(N2CCN(C)CC2)c2noc3c2c1C(=O)c1ccccc1-3	-2.89

SMILES	z-score
COc1ccc(-c2noc(COc3cc(C)cc(C)c3C)n2)cc1OC	1.44
COc1ccc(S(=O)(=O)NC(C)c2nc(-c3ccc(C)cc3)no2)cc1 (stereo not given)	-1.34
COc1cc(C2CC(=O)N3CN(c4ccccc4)CSC3=C2C#N)ccc1O (stereo not given)	0.52
CC1=Nc2ccccc2-c2nnc(SCc3ccccc3F)nc2O1	-1.63
COC(=O)C1=C(OC(=O)COc2ccccc2)c2ccccc2S(=O)(=O)N1C	-1.66
CN1CCN(c2cc(NCCCC(=O)O)c3c4c(onc24)-c2ccccc2C3=O)CC1	0.14
CC(C)c1ccc(C2c3c([nH][nH]c3=O)CC(C)(O)C2C(=O)OCc2ccccc2)cc1 (stereo not given)	-1.98
COCCCn1c(SC2CCOC2=O)nc2c(sc3ccccc32)c1=O (stereo not given)	-3.05
Nc1ncnc2nc(SCC(=O)NCc3ccco3)[nH]c12	-1.28
O=C(Nc1ccccc1)N1CCN(Cc2ccccc2)CC1	4.1
Cc1cc(OCC(=O)Oc2ccc(-n3cnnn3)cc2)cc(C)c1Cl	0
CCC(C)N(CCNC(=O)Nc1cn(C)c(=O)c2ccccc12)Cc1ccco1 (stereo not given)	12.3 (active)
C=C1c2cc(OCC)ccc2NC(=O)N1c1ccc(Cl)cc1	-0.12
COc1ccc(C2=NS(=O)(=O)N(C)C(C(=O)N3CCN(C(=O)c4ccco4)CC3)=C2)cc1	-0.02
Cc1ccc(CSc2nc(-c3ccccc3)c(C#N)c(=O)[nH]2)cc1	-0.77
CCOC(=O)c1c(C)n(C)c2cc3c(cc12)OC(=O)C3(O)C(F)(F)F (stereo not given)	-2.18
CC(C)n1c(=O)c2c3c(sc2n(Cc2ccccc2)c1=O)COC(C)(C)C3	-1.8
COc1ccc(-c2csc(-c3cc4c([nH]c3=O)CC(c3ccco3)CC4=O)n2)cc1F (stereo not given)	12.9 (active)
CCOC(=O)c1sc2nc3c(c(-c4ccco4)c2c1N)CCC3	-2.78
Cc1c(C)c2cc3c4c(oc3c(C)c2oc1=O)CCCC4	0.16
COC(=O)C1=C(C)NC2=C(C(=O)c3ccccc32)C1c1ccc(OC)cc1 (stereo not given)	1.16
Cc1cccc(N2CSC3=C(C#N)C(c4ccccc4C)CC(=O)N3C2)c1 (stereo not given)	3.61 (active)
Cc1nc(N2CCCCC2)cc(N2CCN(S(=O)(=O)c3ccc(F)cc3)CC2)n1	-1.52
